# Compounds without any hit were thinned out: in the full panel of roughly 79,000, 15% have a hit. Active and inactive are the calls of the source. No stated cut-off is given here; in the data, active means growth inhibition above about 70%; inactive means the rest.
# Test: NCI Yeast Anticancer Drug Screen. Data for the mlh1 rad18 strain (AID 175)
# Conditions: S. cerevisiae mlh1 rad18 strain growth inhibition; at 50.0 µM; stronger effect = higher value
# How it was run: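 Inhibition values reflect reduced growth of mutant yeast versus vehicle-treated controls following compound exposure; the mutations affect DNA damage repair.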
row,Structure (SMILES),growth inhibition
1,O=C(NNC(=O)OCc1ccccc1)OCc1ccccc1,18.1% (inactive)
2,CC1=Nc2nc3ccccc3n2C(C)(C)C1,-34.1% (inactive)
3,Nc1ncc2c(n1)-c1ccccc1OC2NC1CC1 (configuration not stated),-4.65% (inactive)
4,O=C(CC(=O)n1nc(-c2ccccc2)c(N=Nc2ccc([N+](=O)[O-])cc2)c1-c1ccccc1)Nc1ccc(Cl)cc1,23.9% (inactive)
5,O=C1C(=O)N(C23CC4CC(CC(C4)C2)C3)C(=S)N1c1ccccc1,-27.2% (inactive)
6,CC1OCC2CC3(O1)OC3C(COCC1OC3COC(C)OC4(C3)OC14)O2 (configuration not stated),-14.9% (inactive)
7,c1ccc(COc2ccc3c(c2)CN(Cc2ccccc2)CO3)cc1,-9.1% (inactive)
8,CNCCCCCCNc1cc(OC)cc2cccnc12,58.8% (inactive)
9,Cc1ccc(S(=O)(=O)N/N=C/C(C)(c2ccccc2)c2ccccc2)cc1,47.8% (inactive)
10,O=C(NN1C(=O)C(Cl)C1c1cccc(Cl)c1)c1ccccc1O (configuration not stated),-17.1% (inactive)
11,CCOC(=O)C1=C(O)C(=O)c2ccoc2C1=O,-32% (inactive)
12,CC(CO)(CO)Nc1ncnc2ccccc12,9.7% (inactive)
13,BrC1CCC(Br)CC1 (configuration not stated),-9.7% (inactive)
14,Cc1nc2ccccc2o1,-10.4% (inactive)
15,Cc1cc(-c2ccccc2)[nH]c1-c1nccc2ccccc12,4.7% (inactive)
16,CN1c2ccccc2Sc2cc(/C=C3/SC(=S)NC3=O)ccc21,0.15% (inactive)
17,Cc1nc2ccc(S(=O)(=O)Nc3ccccc3Cl)cc2c(=O)n1NC(=O)CNc1ccccc1Cl,21.3% (inactive)
18,C[C@]12CCC[C@H](O)[C@H]1O2,-10.2% (inactive)
19,Cc1ccc(C)o1,2.6% (inactive)
20,CN(C)N=Nc1ccccc1,29.2% (inactive)
21,CC1(Br)CP(=O)(c2ccccc2)CC1Br (configuration not stated),-6% (inactive)
22,C=C(c1ccc(OC)cc1)c1cc(C(C)(C)C)c(O)c(C(C)(C)C)c1,0.35% (inactive)

# From PubChem BioAssay (NCI)
